Measurements: PubChem BioAssay (Tox21)
A number with no mark means an inactive call. Records with an inconclusive call do not appear. The source made the active and inactive calls. The call rests on the fitted dose curve; in most records, active means well fitted curve in the direction sought with a large enough effect in the repeat runs; inconclusive means weak or mixed curves; inactive means no such curve, though single readings can be large; an effect the other way counts as inactive or inconclusive.

assay: qHTS RealTime-Glo MT Cell Viability Assay in HepG2 cells - 24 hour (AID 1224867); conditions: RealTime-Glo luminescence; series mostly up to 76.8 µM; activity change, negative = cytotoxicity: at the top concentration
Method in brief: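 Luminescence read-out: viable HepG2 cells reduce a prosubstrate to a NanoLuc substrate, giving a signal proportional to live cell number. Reads taken at 0, 8, 16, 24, 32 and 40 h of compound exposure at 37 C.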
Further: nearly all actives have a fitted effect of over 50% in size.
On the % scale 0 is the no-effect control and ±100 the full control effect.

Row | SMILES | activity change, negative = cytotoxicity
1 | O=C(C1CCCCC1)N1CC(=O)N2CCCc3ccccc3C2C1 (stereo not given) | -8.89% [at 35.3 µM]
2 | Nc1cccc2c(=O)[nH][nH]c(=O)c12 | -10.6%
3 | CC(=O)Nc1ccccc1O | 2.13%
4 | Cc1ccc(NC(=O)c2ccc(CN3CCN(C)CC3)cc2)cc1Nc1nccc(-c2cccnc2)n1 | -14.9% [at 35.3 µM]
5 | COc1ccnc2c1CCCCC2S(=O)c1nc2ccccc2[nH]1 (stereo not given) | 0.158% [at 35.3 µM]
6 | Oc1ccc(CCNCCCCCCNCCc2ccccc2)cc1O | -26.2% [at 35.3 µM]
7 | O=c1[nH]nc(-c2ccc([N+](=O)[O-])o2)o1 | -6.3%
8 | COc1ccc(C(=O)Nc2ccccc2)cc1[N+](=O)[O-] | -7.54%
9 | CCCCCCC/C=C/C=O | 0.394%
10 | COC(=O)Cc1cccc2ccccc12 | -3.71%
11 | CCCCOc1ccc(N)cc1 | 0.98%
12 | Nc1ccccc1Nc1ccccc1 | -0.168%
13 | CC/C=C\CCO | 2.19%
14 | CCc1c(C)[nH]c2c1C(=O)C(CN1CCOCC1)CC2 (stereo not given) | 3.56% [at 35.3 µM]
15 | COC(=O)C(C)(C)C | 0.339%
16 | CC(C)C/C=C(\C=O)c1ccccc1 | -2.79%
17 | CC(=O)Oc1cccc2c1C(=O)c1c(OC(C)=O)cc(C(=O)O)cc1C2=O | -5.36% [at 35.3 µM]
18 | COc1ccc(/C=C/c2cc(OC)cc(=O)o2)cc1 | -11.8% [at 35.3 µM]
19 | Oc1ccc(Oc2ccccc2)cc1 | -14.3%
20 | O=C1c2ccccc2C(=O)C1c1ccc2ccccc2n1 | -7.43% [at 35.3 µM]

Row | SMILES | activity change, negative = cytotoxicity
21 | CCCCCCCCCC(C)C=O (stereo not given) | 3.09%
22 | C=C[Si](OCC)(OCC)OCC | 0.484%
23 | CC(C)CC(C)(C)C | -0.784%
24 | CCCC1CCOC(C)S1 (stereo not given) | 1.35%
25 | CC(C)(Cc1c[nH]c2ccccc12)NCC(O)COc1ccccc1C#N (stereo not given) | -15.2% [at 35.3 µM]
26 | O=Cc1ccc(Cl)c([N+](=O)[O-])c1 | -5.22%
27 | CCn1nc(Cc2ccccc2)cc1C1CCN(C[C@H]2C[C@H](N(C)[C@@H](C(=O)O)C(C)C)C[C@@H]2c2cccc(F)c2)CC1 | -7.68%
28 | CC1=CC(=C(c2ccc(N)cc2)c2ccc(N)cc2)C=CC1=N | -2.94% [at 6.97 µM]
29 | Clc1cc(Cl)c2c(c1)N=C1CCCCCN1C2 | -4.58% [at 35.3 µM]
30 | O=C(O)c1ccncc1 | -0.867%
31 | COC(=O)/C=C/C(C)=C\C=C\C(C)=C\C=C\C=C(C)\C=C\C=C(C)\C=C\C(=O)O | -8.56%
32 | NC(=O)c1ccccc1C(N)=O | 0.861%
33 | O=C1c2ccccc2C(=O)c2c1ccc(O)c2O | -7.46% [at 35.3 µM]
34 | O=[N+]([O-])c1ccccc1CCO | 0.335%
35 | CCCN(C1CCN(C(=O)C2CCNCC2)CC1)[C@@H]1CCc2ccc(OC)cc2C1 | -5.18%
36 | O=C(N[C@@H](Cc1ccccc1)[C@@H](O)C(=O)N1C[C@@H](O)[C@@H](O)C1)c1cc2cc(Cl)ccc2[nH]1 | -9.03%
37 | C(/C=C/C=C/Nc1ccccc1)=Nc1ccccc1 | -2.31%
38 | CC(C)(C)c1ccc(CCC=O)cc1 | -0.0319%
39 | Sc1nc(S)nc(S)n1 | 1.98% [at 35.3 µM]

assay: qHTS RealTime-Glo MT Cell Viability Assay in HEK293 cells - 32 hour (AID 1224868); conditions: RealTime-Glo luminescence; series mostly up to 76.8 µM; activity change, negative = cytotoxic: at the top concentration; further: potency means the concentration at half of the fitted maximal effect; on activity change, negative = cytotoxic: top concentration of the series differs between compounds
Method in brief: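 Nonlytic real-time viability readout: viable cells convert prosubstrate to NanoLuc substrate, giving luminescence proportional to live cell number. HEK293, 600 cells/well, compound added after 5 h, continuous culture at 37 C.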

Row | SMILES | activity change, negative = cytotoxic | Potency
40 | O=C(C1CCCCC1)N1CC(=O)N2CCCc3ccccc3C2C1 (stereo not given) | -24.3% [at 35.3 µM] | –
41 | Nc1cccc2c(=O)[nH][nH]c(=O)c12 | -27.9% | –
42 | CC(=O)Nc1ccccc1O | 0.2% | –
43 | Cc1ccc(NC(=O)c2ccc(CN3CCN(C)CC3)cc2)cc1Nc1nccc(-c2cccnc2)n1 | – | 21.3 µM (active)
44 | COc1ccnc2c1CCCCC2S(=O)c1nc2ccccc2[nH]1 (stereo not given) | – | 7.56 µM (active)
45 | Oc1ccc(CCNCCCCCCNCCc2ccccc2)cc1O | – | 26.8 µM (active)
46 | O=c1[nH]nc(-c2ccc([N+](=O)[O-])o2)o1 | 1.09% | –
47 | COc1ccc(C(=O)Nc2ccccc2)cc1[N+](=O)[O-] | – | 24.7 µM (active)
48 | CCCCCCC/C=C/C=O | -4.22% | –
49 | COC(=O)Cc1cccc2ccccc12 | -1.11% | –
50 | CCCCOc1ccc(N)cc1 | 1.54% | –
51 | CC/C=C\CCO | 25.8% | –
52 | CCc1c(C)[nH]c2c1C(=O)C(CN1CCOCC1)CC2 (stereo not given) | -0.161% [at 35.3 µM] | –
53 | CC(C)C/C=C(\C=O)c1ccccc1 | 11% | –
54 | CC(=O)Oc1cccc2c1C(=O)c1c(OC(C)=O)cc(C(=O)O)cc1C2=O | -5.49% [at 35.3 µM] | –
55 | COc1ccc(/C=C/c2cc(OC)cc(=O)o2)cc1 | – | 11.2 µM (active)
56 | Oc1ccc(Oc2ccccc2)cc1 | – | 16.5 µM (active)
57 | CCCCCCCCCC(C)C=O (stereo not given) | 3.42% | –
58 | C=C[Si](OCC)(OCC)OCC | 12.4% | –
59 | CCCC1CCOC(C)S1 (stereo not given) | 2.77% | –
60 | CC(C)(Cc1c[nH]c2ccccc12)NCC(O)COc1ccccc1C#N (stereo not given) | – | 16.9 µM (active)
61 | O=C(O)c1ccncc1 | 6.88% | –
62 | COC(=O)/C=C/C(C)=C\C=C\C(C)=C\C=C\C=C(C)\C=C\C=C(C)\C=C\C(=O)O | 9.79% | –
63 | NC(=O)c1ccccc1C(N)=O | – | 31 µM (active)
64 | O=C1c2ccccc2C(=O)c2c1ccc(O)c2O | 0.619% [at 35.3 µM] | –
65 | O=[N+]([O-])c1ccccc1CCO | 12% | –
66 | C(/C=C/C=C/Nc1ccccc1)=Nc1ccccc1 | -18% | –
67 | CC(C)(C)c1ccc(CCC=O)cc1 | 0.009% | –
68 | Sc1nc(S)nc(S)n1 | 2.83% [at 35.3 µM] | –

assay: A CellTox Green Cytotoxicity Assay to monitor cytotoxicity in HEK293 cells - 0 hour (AID 1224869); conditions: CellTox Green fluorescence; series mostly up to 76.8 µM; cytotoxicity: at the top concentration; further: potency means the concentration at half of the fitted maximal effect
Method in brief: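 Tox21 screen in HEK293: membrane-impermeant cyanine dye fluoresces on binding dead-cell DNA; compound pinned 5 h post-seeding, plates held at 37 C, signal read repeatedly through 40 h.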

Row | SMILES | cytotoxicity | Potency
69 | O=C(C1CCCCC1)N1CC(=O)N2CCCc3ccccc3C2C1 (stereo not given) | -0.2% [at 35.3 µM] | –
70 | Nc1cccc2c(=O)[nH][nH]c(=O)c12 | -3.46% | –
71 | CC(=O)Nc1ccccc1O | 1.02% | –
72 | Cc1ccc(NC(=O)c2ccc(CN3CCN(C)CC3)cc2)cc1Nc1nccc(-c2cccnc2)n1 | -1.62% [at 35.3 µM] | –
73 | COc1ccnc2c1CCCCC2S(=O)c1nc2ccccc2[nH]1 (stereo not given) | 2.38% [at 35.3 µM] | –
74 | Oc1ccc(CCNCCCCCCNCCc2ccccc2)cc1O | -1.77% [at 35.3 µM] | –
75 | O=c1[nH]nc(-c2ccc([N+](=O)[O-])o2)o1 | 0.554% | –
76 | COc1ccc(C(=O)Nc2ccccc2)cc1[N+](=O)[O-] | -4.04% | –
77 | CCCCCCC/C=C/C=O | -3.82% | –
78 | COC(=O)Cc1cccc2ccccc12 | 1.54% | –
79 | CCCCOc1ccc(N)cc1 | 1.37% | –
80 | Nc1ccccc1Nc1ccccc1 | 1.15% | –
81 | CC/C=C\CCO | -2.53% | –
82 | CCc1c(C)[nH]c2c1C(=O)C(CN1CCOCC1)CC2 (stereo not given) | -3.34% [at 35.3 µM] | –
83 | COC(=O)C(C)(C)C | 3.05% | –
84 | CC(C)C/C=C(\C=O)c1ccccc1 | 7.93% | –
85 | CC(=O)Oc1cccc2c1C(=O)c1c(OC(C)=O)cc(C(=O)O)cc1C2=O | 3.98% [at 35.3 µM] | –
86 | COc1ccc(/C=C/c2cc(OC)cc(=O)o2)cc1 | 0.572% [at 35.3 µM] | –
87 | Oc1ccc(Oc2ccccc2)cc1 | -10.1% | –

Row | SMILES | cytotoxicity | Potency
88 | CCCCCCCCCC(C)C=O (stereo not given) | – | 24.5 µM (active)
89 | C=C[Si](OCC)(OCC)OCC | -5.3% | –
90 | CCCC1CCOC(C)S1 (stereo not given) | 0.995% | –
91 | CC(C)(Cc1c[nH]c2ccccc12)NCC(O)COc1ccccc1C#N (stereo not given) | -8.98% [at 35.3 µM] | –
92 | O=Cc1ccc(Cl)c([N+](=O)[O-])c1 | 0.392% | –
93 | CCn1nc(Cc2ccccc2)cc1C1CCN(C[C@H]2C[C@H](N(C)[C@@H](C(=O)O)C(C)C)C[C@@H]2c2cccc(F)c2)CC1 | 1.55% | –
94 | CC1=CC(=C(c2ccc(N)cc2)c2ccc(N)cc2)C=CC1=N | -6.03% [at 6.97 µM] | –
95 | Clc1cc(Cl)c2c(c1)N=C1CCCCCN1C2 | 2.82% [at 35.3 µM] | –
96 | O=C(O)c1ccncc1 | -0.197% | –
97 | COC(=O)/C=C/C(C)=C\C=C\C(C)=C\C=C\C=C(C)\C=C\C=C(C)\C=C\C(=O)O | 1.32% | –
98 | NC(=O)c1ccccc1C(N)=O | – | 49.2 µM (active)
99 | O=C1c2ccccc2C(=O)c2c1ccc(O)c2O | 4.45% [at 35.3 µM] | –
100 | O=[N+]([O-])c1ccccc1CCO | -9.07% | –
101 | CCCN(C1CCN(C(=O)C2CCNCC2)CC1)[C@@H]1CCc2ccc(OC)cc2C1 | 1.8% | –
102 | O=C(N[C@@H](Cc1ccccc1)[C@@H](O)C(=O)N1C[C@@H](O)[C@@H](O)C1)c1cc2cc(Cl)ccc2[nH]1 | -3.46% | –
103 | C(/C=C/C=C/Nc1ccccc1)=Nc1ccccc1 | 4.38% | –
104 | CC(C)(C)c1ccc(CCC=O)cc1 | 1.24% | –
105 | Sc1nc(S)nc(S)n1 | -0.627% [at 35.3 µM] | –
